Only some compounds are listed: those with a hit (about 20% of all), similar ones and a draw of the others.
Shiga toxin inh: A qHTS for Small Molecule Inhibitors of Shiga Toxin; 9.2% of 290,000 active; inhibition, % at 38.7 µM; Vero cells, Shiga toxin protein synthesis inhibition reporter; in the data active means inhibition mostly above about 28%, no sharp cut-off; inactive means mostly below about 43%; further: 0% is about no effect
HCMV inh: qHTS Assay for inhibitors of the human cytomegalovirus (HCMV). HFF cells, HCMV-luciferase reporter, 72 h; hits give low values. 4.5% of 410,000 active. activity change, negative = inhibition, % at 57.5 µM; in the data active means activity change below about -60%; inconclusive means no clear call, values can overlap the other calls; inactive means above about -39%; further: on the % scale 0 is the no-effect control and ±100 the full control effect
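After 16 h attachment at 37C, HFF cells received test compound and HCMV-luciferase (1 PFU/cell); reporter luminescence read 72 h later, data normalized against buffer-only and known inhibitor Salinomycin.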
Pf growth 48h: Primary qHTS for delayed death inhibitors of the malarial parasite plastid, 48 hour incubation; P. falciparum luciferase growth in erythrocytes, 48 h; 5.9% of 310,000 active; Potency, µM (top dose mostly 28.7 µM), for the others: top-dose activity change, negative = inhibition, actives largely listed as inhibitors; further: potency means the concentration at half of the fitted maximal effect; on the % scale 0 is the no-effect control and ±100 the full control effect
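Growth was read as firefly luciferase luminescence after a 48 h, 37 C, 5% CO2 exposure of compounds to reporter-bearing P. falciparum cultures (0.1% parasitemia, 2% hematocrit final) in Albumax-supplemented RPMI 1640.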
Pf growth 96h: Primary qHTS for delayed death inhibitors of the malarial parasite plastid, 96 hour incubation. 6.9% of 320,000 active. P. falciparum luciferase reporter growth, 96 h. Potency, µM (highest dose often 28.7 µM), for the others: top-dose activity change, negative = inhibition, usual class: inhibitors. AID 504834, 2011; further: potency means the concentration at half of the fitted maximal effect; on the % scale 0 is the no-effect control and ±100 the full control effect
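Plates of compound plus infected erythrocytes (2% hematocrit, 0.05% parasitemia final) incubate 96 hours, 37 C, 5% CO2. Detection reagent added; reduced luminescence from the parasites' luciferase reporter flags inhibition.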
CHX counter: Cycloheximide Counterscreen for Small Molecule Inhibitors of Shiga Toxin; max response, %; AID 2314, 2010; cell reporter, cycloheximide protein synthesis inhibition counterscreen; 12% of 300,000 active; in the data active means max response mostly above about 13%, no sharp cut-off; inactive means mostly below about 14%; further: read at 38.3 µM for the half of the compounds with a filed dose; 0% is about no effect
The depositor's hits bear a star; ? = inconclusive; / = no result shown. Unless noted, the call rests on the fitted dose curve; in most records, active means well fitted inhibition curve with a large enough effect; inconclusive means small, poorly fitted or top-dose-only effect, or another doubt; inactive means no such curve, though single readings can be large or run the other way.

SMILES	Shiga toxin inh	HCMV inh	Pf growth 48h	Pf growth 96h	CHX counter
Cc1ccc(Cl)cc1OCC(=O)NCCOC(=O)Nc1sc(=S)n(C)c1C	-3	-3	0%	-28%	4
COc1ccc(NC(=O)/C=C/c2cccc(F)c2)cn1	72*	47	216%	147%	43*
COc1cc(/C=C2\N=C(c3ccccc3)OC2=O)ccc1OC(C)=O	-14	-2	123%	?	7.5*
C=C(C)C1CC=C(C)/C(=N/NC(=O)COc2cccc(C)c2)C1 (stereo not drawn)	41*	5	?	?	8
Cc1cc(C(=O)NCc2cccs2)no1	-11	-12	/	?	-3
CCc1ccc(OCC(=O)NC(NC(=S)Nc2ccccc2)C(Cl)(Cl)Cl)cc1 (stereo not drawn)	-12	-27	13µM*	0%	-1
Cc1csc(NC(=O)CSc2nc3ccccc3c(=O)[nH]2)n1	-16	53	4%	-5%	6
C=CCNC(=O)N1CCC(n2nccc2NC(=O)CCc2ccccc2)CC1	3	18	13%	?	-3
CCOC(=O)c1cnc2cc(C(F)(F)F)ccc2c1N1CCN(c2ccc(F)cc2)CC1	/	16	/	/	/
CC1=C(C(=O)N(C(C)C)C(C)C)CC(CC(=O)NCc2ccco2)C(=O)N1CCCN1CCCC1=O (stereo not drawn)	/	13	/	/	/
COc1ccc(C(=O)NCCn2cc(SCC(=O)NCCc3ccc(OC)c(OC)c3)c3ccccc32)cc1	/	-17	/	/	/
c1ccc(-c2cn3ccccc3n2)cc1	/	94	/	/	/
c1ccc2c(CSc3ncnc4nc[nH]c34)cccc2c1	19	-69*	?	31%	1
CCOC(=O)c1ccc(Nc2ncnc3ccc(C)cc23)cc1	10	-11	?	-6%	6
Cc1c(Cl)cccc1Nc1nn2c(=O)c3ccccc3nc2s1	/	37	/	/	/
Nc1ccc(OCc2ccco2)cc1	40	-12	16%	44%	16
COc1cccc(N2CCN(C(=O)CN(c3cc(C)cc(C)c3)S(=O)(=O)c3c(C)noc3C)CC2)c1	-3	-35	?	10µM*	-3
COC(=O)c1ccc(CNC(=O)c2ccc3c(c2)OCCO3)cc1	63	10	9%	20%	19*
O=C1c2ccccc2C(=O)N1/N=C/c1ccc(O)c(O)c1	47*	33	-8%	-13%	9
Cc1cc(=O)[nH]c2nnc(SCC(=O)Nc3ccc(OC(F)(F)F)cc3)n12	/	12	/	/	/
CNC(=O)c1[nH]cnc1C(=O)N[C@@H](CCCCNC(=O)OC(C)(C)C)C(=O)OC(C)(C)C	-15	10	-17%	?	-1
Cc1ccc2c(c1)S/C(=C/c1ccc[n+](CCO)c1)N2C	-10	-95*	?	4%	-5
O=C(N/N=C/c1ccc2c(c1)OCO2)c1cccc2ccccc12	19	-14	5%	50%	-1
Cc1c(Cl)c(C(=O)NNC(=S)Nc2ccccc2)nn1C	64*	14	78%	/	31*
COc1ccccc1N=C(C)C1=C(O)CC(c2ccccc2)CC1=O (stereo not drawn)	-9	-84*	1%	?	2
SMILES	Shiga toxin inh	HCMV inh	Pf growth 48h	Pf growth 96h	CHX counter
CCn1cnc2cc(NCc3ccc(C)cc3)ccc21	90*	-24	173%	10%	60*
Cc1ccc(N(CC(=O)N2CCN(c3ccccc3F)CC2)S(=O)(=O)c2c(C)noc2C)cc1	-2	-18	?	9.3µM*	3
CC(=O)c1ccc(Nc2cnn(C34CC5CC(CC(CC(=O)O)(C5)C3)C4)c(=O)c2Cl)cc1	10	17	5%	8%	-4
COc1ccc(-n2c(-c3cccc(F)c3)nc3c(cnn3-c3ccc(C)cc3)c2=O)cc1	/	-14	/	/	/
COc1ccc(N2CCN(C(=O)CSc3ccc(C)cc3)CC2)cc1	-17	-5	2%	?	-5
COc1ccc(Cc2nnc(Nc3ccc(C)cc3)o2)cc1OC	-9	15	2.9µM*	?	-3
CN(C)C(=O)c1nc2ccccc2s1	74*	30	33%	19%	28*
CCc1ccccc1NC(=O)CSc1nc2c(oc3ccccc32)c(=O)n1C	/	5	/	/	/
Cc1c(C)c2c(OCC(=O)N[C@@H](C)C(=O)O)cc3c(c2oc1=O)CCC(C)(C)O3	-10	15	-7%	-12%	-6
COc1cccc(C(=O)Nc2ccc3[nH]ncc3c2)c1OC	71*	41	34%	323%	32*
CCc1nc(Nc2cccc(O)c2)c2oc3ccccc3c2n1	39	/	?	?	15
COc1ccc2oc(C(=O)C3CC3)c(N)c2c1	131*	78	90%	16%	43*
NS(=O)(=O)c1ccc(CCNC(=O)c2cc3ccccc3s2)cc1	-1	-10	-23%	-21%	2
Clc1ccc(-c2csc(N3CCC(c4ccccc4)C3)n2)cc1 (stereo not drawn)	95*	53	122%	94%	19
COc1cccc(NC(=O)CCCn2nc(C)c3c(C)n(-c4ccccc4)nc3c2=O)c1	1	3	-10%	?	-3
Clc1ccc(CN2CCCCCC2)cc1	8	18	1%	?	1
CCCCSCCCNC(=O)c1cn(CC)c2ccc(S(=O)(=O)N3CCCCCC3)cc2c1=O	/	2	/	/	/
CS(=O)(=O)N1CCN=C1SCc1ccc([N+](=O)[O-])cc1	-13	-65*	-18%	-20%	-6
N#CCc1nc2n(n1)Cc1ccccc1-2	1	30	-18%	?	-4
CCc1ccc(CN2CCC(n3nccc3NC(=O)c3ccccc3OC)CC2)o1	/	-13	/	/	/
C/C(=N\n1c(C)nc2ccccc2c1=O)c1ccc(C)o1	11	-30	31%	34%	-1
c1ccc2c(c1)OCC(CNc1ncnc3sccc13)O2 (stereo not drawn)	23	-63*	-23%	?	7
Cc1ccc(NC(=O)CCCc2ccccc2)nc1	89*	4	68%	13%	44*
COc1cccc(-c2nc(-c3ccc4c(c3)NC(=O)CO4)cs2)c1	105*	2	155%	55%	50*
CCOc1ccccc1CN1CCN(CC2=Cc3cc(OC)ccc3OC2)CC1CCO (stereo not drawn)	-8	-5	9.3µM*	?	1
CC1(C)N=C(N)N=C(N)N1c1ccc(OCC(=O)Nc2ccccc2)c(Cl)c1	/	-95*	/	/	/
CC1C(C#N)=C(N)OC2=C1C(=O)CC(C)(C)C2 (stereo not drawn)	21	25	/	13µM*	1
Cc1oc(C(C)(C)C)cc1C(=O)Nc1cccc(/C=C\C(=O)O)c1	-10	-36	11%	14%	-2
CN(C)c1cccc(C(=O)NCc2ccc(Cl)cc2)c1	71*	-26	4.1µM*	75%	27*

Screens as filed in PubChem BioAssay.
